Columns and labels:
Test in all cases: PBM binding z-score (relative to random genomic background probes); higher = stronger binding; sequences stand for … in GC…GCGATTGACAGCGTAGAATGAAGG
[1] = test system: RARb homodimer (NR concentration 270 nM)
Procedure, shortened: (§1)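 Probes were double-stranded and carried 34-nt variable regions with direct-repeat seeds, single-nucleotide variants, half-site ablations and random human genomic background sequences, printed on custom Agilent 4×180K protein-binding microarrays. Arrays were incubated 1 h with ligand-free nuclear receptor dimers in PBS pH 7.4, 2% milk, 0.02% Triton X-100, 1 mM DTT, 0.2 mg/mL BSA and 0.4 mg/ml salmon testes DNA. Antibodies against each partner (one per run) detected binding, and scanned fluorescence was regression-normalized. Binding z-scores use the random background probes as reference.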

[2] = test system: RARg:RXRa (NR concentration 270 nM, RXRa partner concentration 90 nM)
Procedure, shortened: as §1

[3] = test system: RARg homodimer (NR concentration 270 nM)
Procedure, shortened: as §1

[4] = test system: RXRa DBDmut IVT, anti-RXR (DBD mutation: RXRa K156A/R161A, NR concentration 90 nM)
Procedure, shortened: as §1

[5] = test system: RXRa homodimer (NR concentration 180 nM)
Procedure, shortened: as §1

[6] = test system: THRa:RXRa (NR concentration 90 nM, RXRa partner concentration 90 nM)
Procedure, shortened: as §1

[7] = test system: THRa homodimer (NR concentration 90 nM)
Procedure, shortened: as §1

[8] = test system: VDR:RXRa (NR concentration 270 nM, RXRa partner concentration 90 nM)
Procedure, shortened: as §1

[9] = test system: VDR homodimer (NR concentration 270 nM)
Procedure, shortened: as §1

Sequence	PBM binding z-score [1]	PBM binding z-score [2]	PBM binding z-score [3]	PBM binding z-score [4]	PBM binding z-score [5]	PBM binding z-score [6]	PBM binding z-score [7]	PBM binding z-score [8]	PBM binding z-score [9]
TATACAGGGTCAAAGGCAAGAGTACGAATGTCGA	3.28	5.58	5.01	3.09	6.4	3.48	1.05	4.61	3.39
CGAACTAGGTCATTGACAGGCCAGTGAATAGTAA	2.44	4.45	4.53	1.99	3.06	2.53	0.248	1.88	0.674
CCTACTGGGCCATTCAGAGGTCATTCATCATATG	4.11	4.47	2.94	0.971	3.37	3.14	1.51	4.26	3.85
TCTTGTAGAACAGCAGGTTAAGAAAGCTGGCCAA	-0.365	-0.24	-0.558	0.506	0.0431	-0.111	-1.15	0.0158	-0.882
CCATACAGGTGAGAAGGTAACTCAGCCTCGATTA	0.666	0.662	0.72	0.319	0.539	0.148	0.348	0.121	-0.195
TATACAGGGTCAAAGGCCAGAGGACGAATGTCGA	3.52	5.92	5.44	2.95	7.17	3.5	0.968	4.73	2.9
ACAGACCGGTGAGTGAAGGTAACTCAGCTGGACG	-0.506	-0.114	-0.11	-0.55	-0.109	0.21	-0.915	-0.63	-0.72
CCTAGCAGGCCAATCTGGGTCAATCAAGGCTTGA	1.85	0.779	1.13	0.108	0.518	3.67	-0.0726	0.445	-0.0739
GCTTTTAGTTGAAAGGGCAACCGAATGATTCTCG	1.78	1.2	1.29	0.971	1.06	0.54	-0.708	0.313	-0.32
CGTCCAAGGTCAGAGAGGTAAGTGAATGCCGAGT	3.27	4.7	5.39	2.67	3.85	3.5	1.8	4.27	1.71
CGAACGAGGGCACGAGTTGATAGCAAATGCCGAT	1.05	1.8	1.98	2.18	1.49	1.84	0.134	1.97	1.58
AGTCAAAGTTCATCTCGGTAACGTAAGATATGCT	3.93	5.53	6.02	4.57	4.35	2.58	-0.318	4.8	4.92
CGTCCAAGGTCAGAGAGCTCAGTGAATGCCGAGT	3.53	4.54	5.24	2.67	3.25	3.14	1.42	2.76	1.5
CCGACTGGGGCATAAGGTTACCATTAGCCAGCCC	1.82	1.34	0.904	-0.204	1.08	1.87	1.37	-0.0219	-0.611
ATCTCTAGGTACCCAAGTTCAGTGAATGCCGAAC	1.41	0.712	0.515	1.14	0.528	0.968	0.385	2.1	2
CCTGACAGGTGAGAAGGTAACTCAGCCTCGATTA	0.33	0.701	0.393	-0.0911	0.509	0.346	-0.0701	-0.0801	-0.656
CCTAGTTAGTCAGGAGGTCACACACCGGATATGA	4.28	4.25	3.72	1.38	4.86	3.74	2.73	3.97	3.01
ACAGACACGTGAGTGAAGGTAACTCAGCTGGACG	-0.372	-0.114	0.0531	-0.182	0.149	-0.478	-0.846	-0.481	-0.417
CGAACTAGGTCAGAACAGGACAGTGAGGGATGAT	2.12	2.44	3.18	0.709	1.47	3.57	0.102	0.739	-0.141
TCTTGTAGATCAAAGGTTAATAAAGCCGAAGCCT	1.25	1.51	0.841	1.09	2.55	1.32	-0.223	1.55	0.243
ATATGTAGGTTATCGGGTCCTTCAGTTTGCGCAT	0.87	0.677	0.506	0.751	0.855	0.708	0.719	3.81	1.51
TTACCAAGGTGAAAGGTCGCTGATGCACGCCTTG	2.77	4.17	2.3	0.982	5.52	3.19	0.725	2.72	0.555
CCTATTAGTTGACCATAAGGTCAACCGAAGCTCG	4.8	4.83	4.07	1.77	4.39	4.27	5.15	3.95	3.25
AGAACGAGGGCACGCTGAGTTGATAGCTGAGTAG	1.13	2.07	2.06	2.15	1.37	1.92	-0.0647	2.04	1.7
CCAACTAGGTCAAGAGGTCAAAGTCCGCTTCCCG	5.51	8.12	7.31	2.99	8.12	4.24	2.47	6.1	4.94
CCGAGTAGGTTATGGGGCATTCATGCAACGGTGA	0.909	0.699	0.725	0.0977	0.697	0.148	-0.334	0.118	0.21

— the supplement of paper PMC6555819
